Compounds without any hit were thinned out: in the full panel of roughly 79,000, 15% have a hit. A number with no mark means an inactive call. Active and inactive are the calls of the source. Rule as the data show it: active = growth inhibition above about 70%; inactive = the rest.

From PubChem BioAssay (NCI) come the findings set out here.

Test [1] in a line: NCI Yeast Anticancer Drug Screen. Data for the rad50 strain (AID 155).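 Also: 0% = growth of vehicle-only cultures of the same strain.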 Particulars: S. cerevisiae rad50 strain growth inhibition, stronger effect = higher value. In short, it runs like this:
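Cells are treated with compound, grown, and their growth is then scored against vehicle-only cultures of the same repair-deficient yeast strain.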

Test [2] in a line: NCI Yeast Anticancer Drug Screen. Data for the mec2-1 strain (AID 157). As to conditions: S. cerevisiae mec2-1 strain, stronger effect = higher value. In short, it runs like this:
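Vehicle-treated cultures served as reference for growth inhibition of compound-exposed mec2-1 yeast.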

Test [3] is described as follows: NCI Yeast Anticancer Drug Screen. Data for the sgs1 mgt1 strain (AID 161).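 Also: 0% = growth of cultures given vehicle only.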 Particulars: S. cerevisiae sgs1 mgt1 strain, stronger effect = higher value. Summed up: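 Inhibition of yeast growth, normalised to vehicle-treated controls, is reported for a strain bearing genetic alterations in DNA damage repair.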
The nature of test [4]: NCI Yeast Anticancer Drug Screen. Data for the cln2 rad14 strain (AID 165).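 Also: 0% = growth equal to vehicle treated cultures.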 As to conditions: S. cerevisiae cln2 rad14 strain, stronger effect = higher value. In short, it runs like this:
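Each compound was tested on cln2 rad14 yeast. Inhibition of growth was calculated against vehicle-exposed controls.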

The nature of test [5]: NCI Yeast Anticancer Drug Screen. Data for the bub3 strain (AID 167). Particulars: S. cerevisiae bub3 mutant strain, stronger effect = higher value. Summed up:
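Part of a panel of yeast mutants defective in DNA damage repair or cell cycle regulation. Each strain is grown with compound, and inhibition is calculated relative to solvent-treated cultures.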

Test [6] is described as follows: NCI Yeast Anticancer Drug Screen. Data for the mlh1 rad18 strain (AID 175). As to conditions: S. cerevisiae mlh1 rad18 strain growth inhibition, stronger effect = higher value. In short, it runs like this: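 Vehicle-treated cultures served as the reference for growth inhibition in a yeast strain carrying DNA damage repair alterations exposed to each compound.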
[7] abbreviates: at 5.0 µM (retest, dose inferred, filed as 0.5).
The mark [8] stands for this setting: at 50.0 µM (retest, dose inferred, filed as 5.0).

Consider `O=C(Nc1cccc(C(F)(F)F)c1)c1cc(Br)cc(Br)c1O`, for which the growth inhibition was 38% in test [1] (setting [7]); 87% (active) in test [1] (setting [8]); 83.2% (active) in test [1] (at 50.0 µM); 37% in test [2] (setting [7]); 80% (active) in test [2] (setting [8]); 62.6% in test [2] (at 50.0 µM). For the same molecule, the growth inhibition in test [3] (setting [7]) was 44%; in test [3] (setting [8]), 85% (active); in test [3] (at 50.0 µM), 77% (active); in test [4] (setting [7]), 45%; in test [4] (setting [8]), 75% (active); in test [4] (at 50.0 µM), 67.5%. Besides, the growth inhibition is 44% in test [5] (setting [7]); 83% (active) in test [5] (setting [8]); 69.3% in test [5] (at 50.0 µM); 52% in test [6] (setting [7]); 95% (active) in test [6] (setting [8]); 64.1% in test [6] (at 50.0 µM).

For `Oc1ccc2ccccc2c1CNc1ccc2ccccc2c1`, the growth inhibition in test [1] (setting [7]) is 8%; in test [1] (setting [8]), 57%; in test [1] (at 50.0 µM) it was 95.9% (active); in test [2] (setting [7]), 10%; in test [2] (setting [8]), 15%; in test [2] (at 50.0 µM) it was 98.7% (active). For the same molecule, the growth inhibition in test [3] (setting [7]) is 11%; in test [3] (setting [8]), 69%; in test [3] (at 50.0 µM), 98.8% (active); in test [4] (setting [7]), -1%; in test [4] (setting [8]), 18%; in test [4] (at 50.0 µM), 97.8% (active). In addition, the growth inhibition in test [5] (setting [7]) was 0%; in test [5] (setting [8]), 60%; in test [5] (at 50.0 µM), 95.4% (active); in test [6] (setting [7]), 12%; in test [6] (setting [8]) it was 67%; in test [6] (at 50.0 µM), 98.5% (active).

Turning to `S=C(N/N=C(/c1ccccc1)c1ccccn1)N1CCCCC1`, the growth inhibition is 58% in test [1] (setting [7]); 98% (active) in test [1] (setting [8]); 80.2% (active) in test [1] (at 50.0 µM); 27% in test [2] (setting [7]); 98% (active) in test [2] (setting [8]); 86.3% (active) in test [2] (at 50.0 µM). Moreover, the growth inhibition is 66% in test [3] (setting [7]); 98% (active) in test [3] (setting [8]); 88.2% (active) in test [3] (at 50.0 µM); 30% in test [4] (setting [7]); 97% (active) in test [4] (setting [8]); 89% (active) in test [4] (at 50.0 µM). The growth inhibition was 54% in test [5] (setting [7]); 97% (active) in test [5] (setting [8]); 90.2% (active) in test [5] (at 50.0 µM); 83% (active) in test [6] (setting [7]); 98% (active) in test [6] (setting [8]); 90.8% (active) in test [6] (at 50.0 µM).

For the molecule `CC(=O)OC[C@@H](OC(C)=O)[C@H](OC(C)=O)c1cnn(-c2ccccc2)n1`, the growth inhibition in test [1] (setting [7]) was -3%; in test [1] (setting [8]) it was -11%; in test [1] (at 50.0 µM), -0.85%; in test [2] (setting [7]), -1%; in test [2] (setting [8]), -6%; in test [2] (at 50.0 µM) it was 3.15%. The growth inhibition in test [3] (setting [7]) is -4%; in test [3] (setting [8]), 14%; in test [3] (at 50.0 µM) it was 3.25%; in test [4] (setting [7]) it was -1%; in test [4] (setting [8]) it was -2%; in test [4] (at 50.0 µM), -5.7%. In addition, the growth inhibition was 13% in test [5] (setting [7]); 29% in test [5] (setting [8]); 71.8% (active) in test [5] (at 50.0 µM); 3% in test [6] (setting [7]); -3% in test [6] (setting [8]); 12.8% in test [6] (at 50.0 µM).

Take `N#CI1OC(C(F)(F)F)(C(F)(F)F)c2ccccc21`: the growth inhibition in test [1] (setting [7]) was 72% (active); in test [1] (setting [8]), 98% (active); in test [1] (at 50.0 µM), 45.2%; in test [2] (setting [7]), 61%; in test [2] (setting [8]), 99% (active); in test [2] (at 50.0 µM), 92.2% (active). Moreover, the growth inhibition in test [3] (setting [7]) was 72% (active); in test [3] (setting [8]), 99% (active); in test [3] (at 50.0 µM) it was 87.7% (active); in test [4] (setting [7]) it was 53%; in test [4] (setting [8]), 99% (active); in test [4] (at 50.0 µM), 88.6% (active). For the same molecule, the growth inhibition in test [5] (setting [7]) is 91% (active); in test [5] (setting [8]), 99% (active); in test [5] (at 50.0 µM) it was 86.6% (active); in test [6] (setting [7]), 87% (active); in test [6] (setting [8]), 98% (active); in test [6] (at 50.0 µM), 92.3% (active).

As to `Cc1ccc(C2SCC(=O)N2c2ccc(-n3c(-c4ccccc4)nc4ccccc4c3=O)cc2)cc1` (stereo not given), the growth inhibition was -16% in test [1] (setting [7]); 90% (active) in test [1] (setting [8]); 75.3% (active) in test [1] (at 50.0 µM); -8% in test [2] (setting [7]); 55% in test [2] (setting [8]); 67.5% in test [2] (at 50.0 µM). For the same molecule, the growth inhibition was -10% in test [3] (setting [7]); 81% (active) in test [3] (setting [8]); 77.2% (active) in test [3] (at 50.0 µM); -16% in test [4] (setting [7]); 87% (active) in test [4] (setting [8]); 83.2% (active) in test [4] (at 50.0 µM). Moreover, the growth inhibition was -24% in test [5] (setting [7]); 74% (active) in test [5] (setting [8]); 72.7% (active) in test [5] (at 50.0 µM); -8% in test [6] (setting [7]); 88% (active) in test [6] (setting [8]); 79.8% (active) in test [6] (at 50.0 µM).

For `ClC1CC[N-]CC1.ClC1CC[N-]CC1.[Cl][Pt+2]([Cl])([Cl])[Cl]`, the growth inhibition in test [1] (setting [7]) was 50%; in test [1] (setting [8]), 96% (active); in test [1] (at 50.0 µM), 89.5% (active); in test [2] (setting [7]), 42%; in test [2] (setting [8]) it was 98% (active); in test [2] (at 50.0 µM), 90.9% (active). Besides, the growth inhibition is 58% in test [3] (setting [7]); 98% (active) in test [3] (setting [8]); 90.2% (active) in test [3] (at 50.0 µM); 36% in test [4] (setting [7]); 98% (active) in test [4] (setting [8]); 87.4% (active) in test [4] (at 50.0 µM). The growth inhibition was 64% in test [5] (setting [7]); 98% (active) in test [5] (setting [8]); 93% (active) in test [5] (at 50.0 µM); 35% in test [6] (setting [7]); 96% (active) in test [6] (setting [8]); 91.7% (active) in test [6] (at 50.0 µM).

On to `N#CC1=C(N)OC(c2ccccc2)=C(C#N)C1c1ccccc1[N+](=O)[O-]` (stereo not given), for which the growth inhibition in test [1] (setting [7]) was 5%; in test [1] (setting [8]) it was 5%; in test [1] (at 50.0 µM), -8.2%; in test [2] (setting [7]) it was 9%; in test [2] (setting [8]), 8%; in test [2] (at 50.0 µM), 38.1%. Besides, the growth inhibition in test [3] (setting [7]) was 12%; in test [3] (setting [8]) it was -8%; in test [3] (at 50.0 µM), 22.7%; in test [4] (setting [7]), 11%; in test [4] (setting [8]), 5%; in test [4] (at 50.0 µM), 72.5% (active). In addition, the growth inhibition in test [5] (setting [7]) is -1%; in test [5] (setting [8]), -4%; in test [5] (at 50.0 µM), 39.1%; in test [6] (setting [7]), 2%; in test [6] (setting [8]), 7%; in test [6] (at 50.0 µM) it was 23.3%.

Regarding `NNC(=O)C(=O)N/N=C(/CCC(=O)NCCc1ccccc1)CC(=O)c1ccccc1`, the growth inhibition in test [1] (setting [7]) is 1%; in test [1] (setting [8]) it was 3%; in test [1] (at 50.0 µM), 28.5%; in test [2] (setting [7]), 1%; in test [2] (setting [8]), 2%; in test [2] (at 50.0 µM), 3.05%. For the same molecule, the growth inhibition in test [3] (setting [7]) was -2%; in test [3] (setting [8]), 4%; in test [3] (at 50.0 µM) it was 9.1%; in test [4] (setting [7]), -3%; in test [4] (setting [8]), 1%; in test [4] (at 50.0 µM), 6.15%. For the same molecule, the growth inhibition was 0% in test [5] (setting [7]); 0% in test [5] (setting [8]); -3.3% in test [5] (at 50.0 µM); -2% in test [6] (setting [7]); -3% in test [6] (setting [8]); 22.6% in test [6] (at 50.0 µM).

Regarding `COC(=O)C(=Cc1c[nH]c2ccccc12)C(=O)OC`, the growth inhibition was -12% in test [1] (setting [7]); 0% in test [1] (setting [8]); 11.6% in test [1] (at 50.0 µM); 4% in test [2] (setting [7]); 2% in test [2] (setting [8]); 30.3% in test [2] (at 50.0 µM). Besides, the growth inhibition in test [3] (setting [7]) is -1%; in test [3] (setting [8]), -6%; in test [3] (at 50.0 µM) it was 4.55%; in test [4] (setting [7]), -1%; in test [4] (setting [8]), -4%; in test [4] (at 50.0 µM), 16.3%. Also, the growth inhibition in test [5] (setting [7]) is -3%; in test [5] (setting [8]), 2%; in test [5] (at 50.0 µM), 10.6%; in test [6] (setting [7]) it was -18%; in test [6] (setting [8]), -17%; in test [6] (at 50.0 µM), 10.8%.
